Sampled rows, rich in hits. Any-hit rate of the full collection: about 1.4%.
V-ATPase pH: alters yeast V-ATPase proton transport; S. cerevisiae, pHLuorin cytosolic pH fluorescence; response, % at 10 µM; AID 504577; hit rate 0.37% among 350,000; in the data active = response mostly above about 7.3%, no sharp cut-off; inactive = mostly below about 5.4%; also: actives read high
p-CIP stab down: p/CIP protein destabilization; Q05BA5; F442A p/CIP-EGFP cells, EGFP fluorescence, 16 h; decrease of EGFP signal, % at 10 µM; hit rate 0.01% among 290,000; AID 1984;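 active = EGFP signal decrease of at least 30% at 10 µM or well 3 SD below plate mean, unless failing retest; inactive = the rest, including hits failing retest or dose response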
H9c2 protect: protects H9c2 cardiomyocytes from peroxide injury. H2O2 injury protection, ATPLite, 2 h. protection from H2O2 cell death, % at 20 µM. hit rate 0.63% among 360,000. AID 588492;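 active = compounds giving at least 50% protection of heart cells from peroxide-induced death in the single-dose screen, raw or plate-pattern-corrected value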;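 also: 0% = DMSO wells with peroxide and 100% = DMSO wells without peroxide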
CR mimetic SO: yeast age-related superoxide inhibition as caloric restriction mimetic; S. cerevisiae aged cells, superoxide DHE fluorescence; stronger effect = lower value; superoxide response (% of plate mean), % at 10 µM; hit rate 0.18% among 330,000; AID 2690;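 active = superoxide response under a set limit, about three screen SD below normal, cut at about 65% in these data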;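 also: yeast aged for seven days with compound at 30 °C before DHE staining; 100% = average MFI of all compound-treated wells on the plate with controls excluded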
MIN6 prolif: induces beta-cell replication in MIN6 cells | MIN6 cells proliferation, ATPlite luminescence, 48 h; cells starved in 0.2% serum; 100% = growth in 10% serum | proliferation, % at 10 µM | hit rate 0.29% among 330,000 | AID 2380;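 active = compounds whose signal lies at least 3.5 SD above the mean of all wells on their plate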;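 also: 0% = DMSO-treated cells in low-serum medium and 100% = 10% serum control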
HSV augment: increases HSV replication in cells; HSV replication augmentation in cells, fold increase; maximum fold increase; hit rate 0.005% among 220,000; AID 1956; in the data active = maximum fold increase above about 1.5; inconclusive = no clear call, values can overlap the other calls; tested in PC3 cells
* = called active by the depositor.

How did c1coc(CSSCc2ccco2)c1 do in these assays?
V-ATPase pH: 9.5*; H9c2 protect: 0; CR mimetic SO: 83; MIN6 prolif: -5

What do the screens show for `Cc1c(C(=O)Nc2ccc(-c3nnc4n3CCCCC4)cc2)oc2c1ccc1ccccc12`?
V-ATPase pH: -4; p-CIP stab down: 14; H9c2 protect: 52*; CR mimetic SO: 89; MIN6 prolif: 0; HSV augment: inactive

Results for COc1ccc(CCNC(=O)C(=O)NCC2CCCN2S(=O)(=O)c2cc(C)ccc2C)cc1 (configuration not stated) ?
V-ATPase pH: -4; H9c2 protect: 76*; CR mimetic SO: 101; MIN6 prolif: 2

Results for C[C@H](O)[C@@H]1C(=O)N2CCc3c([nH]c4ccccc34)[C@@H]2C[C@@H]1N(C)C(=O)c1ccco1 ?
H9c2 protect: 2

Results for CCN(CC)CCCOC(=O)C1(c2ccccc2)CCCC1 ?
V-ATPase pH: -1; p-CIP stab down: 19; H9c2 protect: -2; CR mimetic SO: 99; MIN6 prolif: 1; HSV augment: inactive

How did CCOc1cc(/C=C(\C#N)C(=O)Nc2ccccc2[N+](=O)[O-])ccc1OCc1cccc2ccccc12 do in these assays?
p-CIP stab down: 30*; HSV augment: inactive

Results for COc1ccc(NS(=O)(=O)c2ccc(C)c(NC(=O)CNC(=O)c3ccco3)c2)cc1 ?
V-ATPase pH: 7; H9c2 protect: 4; MIN6 prolif: 0

What do the screens show for `CC(OC(=O)Cn1[nH]c(=O)c2ccccc2c1=O)C(=O)Nc1ccc(Cl)cn1` (configuration not stated)?
V-ATPase pH: -3; H9c2 protect: 52*; CR mimetic SO: 100; MIN6 prolif: 0

Results for CC(=O)Nc1ccc(S(=O)(=O)N(Cc2cccnc2)Cc2cc3ccccc3[nH]c2=O)cc1 ?
V-ATPase pH: 1; p-CIP stab down: -6; H9c2 protect: 64*; CR mimetic SO: 106; MIN6 prolif: -2

How did Cc1ccsc1C(=O)Nc1ccc(OCc2ccccc2)cc1 do in these assays?
V-ATPase pH: 2; p-CIP stab down: 0; H9c2 protect: -3; CR mimetic SO: 99; MIN6 prolif: -2

Results for O=C1OCC(c2ccccc2)=C1c1ccccc1 ?
V-ATPase pH: -3; p-CIP stab down: -11; H9c2 protect: -8; CR mimetic SO: 97; MIN6 prolif: 0

What do the screens show for `COC(=O)c1ccc(=O)n(Cc2ccc3c(c2)OCO3)c1`?
V-ATPase pH: -1; p-CIP stab down: -8; H9c2 protect: -3; CR mimetic SO: 97; MIN6 prolif: 3; HSV augment: inactive

Results for CN(C)C(=O)C1C2NC(=S)N(c3cccc(Cl)c3)C1(C)Oc1ccc(Cl)cc12 (configuration not stated) ?
V-ATPase pH: -1; p-CIP stab down: 8; H9c2 protect: 56*; CR mimetic SO: 91; MIN6 prolif: -3; HSV augment: inactive

How did COc1ccc(-c2cc(-c3ccc(O)cc3)nc(N)c2C#N)cc1OC do in these assays?
V-ATPase pH: 1; p-CIP stab down: -18; H9c2 protect: 56*; CR mimetic SO: 96; MIN6 prolif: 2; HSV augment: inactive

How did O=C(CCCSc1nc2sc3c(c2c(=O)[nH]1)CCC3)NCCCO do in these assays?
V-ATPase pH: -1; p-CIP stab down: 3; H9c2 protect: 58*; CR mimetic SO: 94; MIN6 prolif: -1; HSV augment: inactive

What do the screens show for `O=C(CNC(=S)N(Cc1ccc(F)cc1)C1CCCCC1)NCCN1CCOCC1`?
V-ATPase pH: -3; p-CIP stab down: -2; H9c2 protect: 0; CR mimetic SO: 112; MIN6 prolif: -3; HSV augment: inactive

What do the screens show for `NC(=O)c1ccc(Nc2nnc(-c3ccc(O)cc3)c3ccccc23)cc1`?
V-ATPase pH: 1; p-CIP stab down: 6; H9c2 protect: 59*; CR mimetic SO: 111; MIN6 prolif: 1; HSV augment: inactive

How did CCN1C(=O)[C@H]2[C@@H](c3ccc(-c4ccccc4)cc3)N[C@@](C)(C(=O)OC)[C@H]2C1=O do in these assays?
V-ATPase pH: -3; H9c2 protect: 1; CR mimetic SO: 96; MIN6 prolif: -4

How did O=C(CNC(=O)c1nc[nH]c1C(=O)NCc1ccccc1)OCc1ccccc1 do in these assays?
V-ATPase pH: -3; p-CIP stab down: -5; H9c2 protect: 103*; CR mimetic SO: 110; MIN6 prolif: 9

What do the screens show for `Cc1cc(N2CCOCC2)nc2ccc(NC(=O)CCC(=O)N3CCN(c4ccccc4)CC3)cc12`?
V-ATPase pH: 3; p-CIP stab down: -4; H9c2 protect: 8; CR mimetic SO: 111; MIN6 prolif: 0

What do the screens show for `Fc1ccc(CSc2ccc3nnc(-c4cccnc4)n3n2)cc1`?
V-ATPase pH: 1; p-CIP stab down: 6; H9c2 protect: 80*; CR mimetic SO: 111; MIN6 prolif: 4; HSV augment: inactive

Results for C[C@@H]([C@@H](O)c1ccccc1)N(C)C(=O)C(N)Cc1ccccc1 (some centres not stated) ?
V-ATPase pH: 26*; p-CIP stab down: 0; H9c2 protect: 15; CR mimetic SO: 100; MIN6 prolif: -3

What do the screens show for `CCn1nccc1NC(=O)c1csc([C@H]2C[C@H](O)[C@@H](CO)O2)n1`?
H9c2 protect: 12

How did Cc1cc(OCc2cc(C(=O)N(C)C3CCOC3)no2)cc(C)c1Cl (configuration not stated) do in these assays?
V-ATPase pH: 1; p-CIP stab down: -11; H9c2 protect: -4; CR mimetic SO: 91; MIN6 prolif: 0

How did O=C1NC(=O)c2c(Br)c(Br)c(Br)c(Br)c21 do in these assays?
V-ATPase pH: 1; H9c2 protect: 59*

How did COc1ccc2nc(SCC(=O)Nc3nccs3)[nH]c2c1 do in these assays?
V-ATPase pH: 1; p-CIP stab down: -6; H9c2 protect: 0; CR mimetic SO: 89; MIN6 prolif: -2; HSV augment: inactive

Results for O=C(NC1CCCCC1)c1cc([N+](=O)[O-])ccc1N1CCCC1 ?
V-ATPase pH: -3; p-CIP stab down: -21; H9c2 protect: -1; CR mimetic SO: 96; MIN6 prolif: -1

Results for C/C(CC1CC2=C(CC1(C)C)C(C)(C)CCC2)=N\NC(N)=S (configuration not stated) ?
V-ATPase pH: 5; p-CIP stab down: -17; H9c2 protect: -17; CR mimetic SO: 96; MIN6 prolif: -4; HSV augment: inactive

Results for CC1(C)CC(=O)C=C(Nc2ccc(F)cc2)C1 ?
V-ATPase pH: 14*; p-CIP stab down: 8; H9c2 protect: -1; CR mimetic SO: 93; MIN6 prolif: -1; HSV augment: inactive

Compound activity as filed in PubChem.
